Results on 8 molecules are retold here after PubChem BioAssay (NCI).

Molecules are shown by their SMILES. The panel holds about 83,000 compounds, 20% with a hit somewhere; the sample as a whole holds those more often.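 How to read the values: 0–100, growth inhibition (40 = 60% inhibited); 0, no net growth; -100 to 0, cell death (-40 = 40% of starting cells died; -100 = all dead).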 Unmarked numbers belong to inactive results. Calls of active or inactive are those of the source. Rule for the calls: active = growth percent below 10; inactive = the rest.

Test systems include NCI-H23 lung; NCI-H226 lung; NCI-H322M lung; HOP-62 NSCLC; NCI-H460 lung; HOP-92 NSCLC; NCI-H522 lung; 786-0 renal; COLO 205 colon; DU-145 prostate; K-562 leukemia; MALME-3M melanoma; MDA-MB-231 breast; RXF 393 renal; SF-268 CNS; SF-295 CNS; SF-539 CNS; UACC-257 melanoma; M14 melanoma.
Test in all cases: NCI-60 one-dose screen, 48 h (100 = growth as untreated, 0 = no growth, -100 = all killed)
Holding throughout (details): 10 µM unless noted

As to `CC(=O)c1ccc(-n2cc(CN3CCN(c4cc5c(cc4F)c(=O)c(C(=O)O)cn5C4CC4)CC3)nn2)cc1`, the growth was 83.5% in the experiment with NCI-H23 lung; 69.6% in the experiment on NCI-H226 lung; 89.2% with NCI-H322M lung; 78.7% in the experiment with HOP-62 NSCLC; 91.2% in the experiment on NCI-H460 lung; 79.9% with HOP-92 NSCLC. For the same molecule, the growth in the experiment on NCI-H522 lung was 89.2%; in the experiment on 786-0 renal, 87.9%; in the experiment on COLO 205 colon it was 110%; in the experiment with DU-145 prostate it was 104%; with K-562 leukemia it was 101%; in the experiment on MALME-3M melanoma, 94.9%. In addition, the growth in the experiment with MDA-MB-231 breast was 97.1%; in the experiment with RXF 393 renal it was 72%; in the experiment on SF-268 CNS, 85.3%; in the experiment with SF-295 CNS it was 95.9%; in the experiment on SF-539 CNS, 92.6%; with UACC-257 melanoma, 96.7%. Further, the growth in the experiment with M14 melanoma is 90.1%.

In the case of `COc1ccc2cc(C(=O)N3CCC([C@@H](C)C(=O)NCc4ccc5c(c4)OCO5)CC3)[nH]c2c1`, the growth is 26.3% [50 µM] with NCI-H23 lung; -5.97% [50 µM] (active) in the experiment with NCI-H226 lung; 86.7% [50 µM] in the experiment on NCI-H322M lung; -1.78% [50 µM] (active) in the experiment on HOP-62 NSCLC; 41.9% [50 µM] with NCI-H460 lung; -17.6% [50 µM] (active) with HOP-92 NSCLC. Also, the growth in the experiment with NCI-H522 lung was -6.66% [50 µM] (active); with 786-0 renal, -10.5% [50 µM] (active); in the experiment on COLO 205 colon it was 88.5% [50 µM]; with DU-145 prostate, 60.5% [50 µM]; in the experiment on K-562 leukemia it was 77.2% [50 µM]; in the experiment on MALME-3M melanoma, 44.2% [50 µM]. The growth is 34.1% [50 µM] with MDA-MB-231 breast; -1.62% [50 µM] (active) in the experiment on RXF 393 renal; 32.9% [50 µM] in the experiment with SF-268 CNS; 48.1% [50 µM] in the experiment on SF-295 CNS; 41.1% [50 µM] with SF-539 CNS; 77.8% [50 µM] in the experiment on UACC-257 melanoma. For the same molecule, in the experiment on M14 melanoma, the growth is 65.2% [50 µM].

Take `O=C(CSc1nnnn1-c1ccccc1)Nc1ccc(Oc2ccccc2)cc1`: the growth in the experiment on NCI-H23 lung was 101%; with NCI-H226 lung, 87.5%; in the experiment with NCI-H322M lung, 114%; in the experiment with HOP-62 NSCLC, 95.6%; in the experiment with NCI-H460 lung, 110%; with HOP-92 NSCLC, 75%. The growth in the experiment with NCI-H522 lung is 79.3%; in the experiment with 786-0 renal, 102%; with COLO 205 colon, 110%; in the experiment with DU-145 prostate it was 111%; with K-562 leukemia, 120%; in the experiment with MALME-3M melanoma, 133%. The growth is 94.2% in the experiment with MDA-MB-231 breast; 111% in the experiment with RXF 393 renal; 101% in the experiment with SF-268 CNS; 100% in the experiment with SF-295 CNS; 111% in the experiment on SF-539 CNS; 96.2% in the experiment on UACC-257 melanoma. Moreover, in the experiment on M14 melanoma, the growth is 111%.

For the molecule `O=[N+]([O-])c1ccccc1Sc1ccccc1[N+](=O)[O-]`, the growth in the experiment with NCI-H23 lung is 93.7%; in the experiment on NCI-H226 lung, 98.5%; in the experiment with NCI-H322M lung, 91.4%; in the experiment with HOP-62 NSCLC, 92.8%; in the experiment on NCI-H460 lung, 103%; in the experiment on HOP-92 NSCLC, 78.6%. The growth was 87.8% in the experiment with NCI-H522 lung; 93.4% in the experiment on 786-0 renal; 110% with COLO 205 colon; 104% in the experiment with DU-145 prostate; 97.5% in the experiment with K-562 leukemia; 92.4% in the experiment on MALME-3M melanoma. The growth with MDA-MB-231 breast is 105%; with RXF 393 renal, 98.1%; in the experiment on SF-268 CNS it was 88%; in the experiment on SF-295 CNS, 101%; with SF-539 CNS, 94.8%; in the experiment with UACC-257 melanoma, 107%. Further, the growth in the experiment with M14 melanoma is 100%.

`COC(=O)[C@@]1(C)CC[C@]2(C)CC[C@]3(C)C4=CC=C5C(=CC(=O)C(O)=C5C)[C@]4(C)[C@@H](O)C[C@@]3(C)[C@@H]2C1`: the growth with NCI-H23 lung was 49.2%; with NCI-H226 lung, 98.7%; in the experiment on NCI-H322M lung, 96.8%; in the experiment with HOP-62 NSCLC it was 89.7%; with NCI-H460 lung, 63.6%; in the experiment with HOP-92 NSCLC, -3.8% (active). For the same molecule, the growth is -24.2% (active) with NCI-H522 lung; -30.3% (active) in the experiment with 786-0 renal; 12.8% in the experiment with COLO 205 colon; 21.3% in the experiment with DU-145 prostate; 8.3% (active) with K-562 leukemia; 7.58% (active) in the experiment with MALME-3M melanoma. In addition, the growth in the experiment on MDA-MB-231 breast was -0.344% (active); in the experiment with RXF 393 renal, -35.1% (active); with SF-268 CNS, 62.5%; with SF-295 CNS it was 74.8%; in the experiment with SF-539 CNS, -8.84% (active); in the experiment on UACC-257 melanoma, 32%. In addition, the growth in the experiment with M14 melanoma was 7.16% (active).

Turning to `CC1(C)N=C(N)N=C(N)N1c1cc(Cl)ccc1Cl`, the growth in the experiment on NCI-H23 lung is 74.4%; in the experiment with NCI-H226 lung, 94.3%; with NCI-H322M lung, 119%; in the experiment with HOP-62 NSCLC, 92.8%; in the experiment on NCI-H460 lung, 32.3%; in the experiment on HOP-92 NSCLC it was 94%. Also, the growth was 52.7% with NCI-H522 lung; 110% in the experiment on 786-0 renal; 87.5% in the experiment with COLO 205 colon; 6.66% (active) in the experiment on DU-145 prostate; 71.2% in the experiment with K-562 leukemia; 125% in the experiment on MALME-3M melanoma. Further, the growth is 92.6% in the experiment with MDA-MB-231 breast; 78.7% in the experiment with RXF 393 renal; 75.1% in the experiment with SF-268 CNS; 51.5% with SF-295 CNS; 85.8% in the experiment on SF-539 CNS; 94.7% in the experiment with UACC-257 melanoma. For the same molecule, in the experiment with M14 melanoma, the growth is 94%.

With `COc1cc(/C=N/NC(=O)c2ccc(-n3cc(-c4ccccc4)nn3)cc2)cc(OC)c1OC`, the growth in the experiment with NCI-H23 lung is 59.1%; in the experiment on NCI-H226 lung, 32.5%; in the experiment with NCI-H322M lung, 60.6%; in the experiment with HOP-62 NSCLC it was 71.7%; in the experiment with NCI-H460 lung it was 41.5%; in the experiment with HOP-92 NSCLC it was 86.9%. The growth in the experiment with NCI-H522 lung was 68.3%; in the experiment with 786-0 renal, 93.8%; in the experiment with COLO 205 colon, 56.7%; with DU-145 prostate, 56.9%; in the experiment with K-562 leukemia, 60.6%; with MALME-3M melanoma, -1.82% (active). For the same molecule, the growth in the experiment on MDA-MB-231 breast was 78.2%; in the experiment on RXF 393 renal, 68.7%; in the experiment on SF-268 CNS, 57.9%; in the experiment on SF-295 CNS it was 88%; in the experiment with SF-539 CNS it was 53.2%; in the experiment on UACC-257 melanoma it was 53.9%. The growth in the experiment on M14 melanoma is 26.6%.

Take `CCOC(=O)/C(=C(/C)NCC(C)C)c1cc(O)c(O)c2c(C)cc(=O)[nH]c12`: the growth with NCI-H23 lung is 51.4%; in the experiment on NCI-H226 lung, 71.9%; in the experiment with NCI-H322M lung it was 62.5%; with HOP-62 NSCLC it was 38.2%; in the experiment with NCI-H460 lung, 23.1%; in the experiment with HOP-92 NSCLC, 40.2%. The growth is 26.8% with NCI-H522 lung; 47.4% with 786-0 renal; 99.7% with COLO 205 colon; 64.5% in the experiment with DU-145 prostate; 24.5% with K-562 leukemia; 53.8% in the experiment with MALME-3M melanoma. Moreover, the growth in the experiment on MDA-MB-231 breast is 61.3%; with RXF 393 renal, 83%; with SF-268 CNS, 24.1%; in the experiment with SF-295 CNS, 52.3%; with SF-539 CNS, 35.7%; in the experiment on UACC-257 melanoma it was 83.5%. The growth in the experiment on M14 melanoma is 53.3%.
